± gives the standard deviation.
Legend:
[1] = test system: MILI (PIWIL2) piRISC loaded with L1MC piRNA (26 nt); assay: pre-steady-state target cleavage rate (min^-1); guide: L1MC piRNA 5'p-UAACUAAAUACUAUGCAAGCUGUAGG; higher = faster piRNA-guided slicing of the target
How it was run: (§1)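 A transcribed, DNA-blocked target RNA library (0.1 nM) and 1 nM active affinity-purified piRISC bearing one synthetic guide were incubated in HEPES–potassium acetate buffer at 33 °C for 0–8 or 0–960 min, either with or without 500 nM GTSF1 partner protein. Uncleaved targets were sequenced, normalised to depth and to weakly complementary targets, and pooled over three trials, with k3 capped at 0.0001 min^-1. The pre-steady-state cleavage rate was derived with a burst-and-steady-state fit.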

[2] = test system: EfPiwi piRISC loaded with L1MC piRNA (26 nt); assay: pre-steady-state target cleavage rate (min^-1); auxiliary factor: 500 nM Ephydatia muelleri Gtsf1; guide: L1MC piRNA 5'p-UAACUAAAUACUAUGCAAGCUGUAGG; MIWI and MILI are mouse PIWI proteins and EfPiwi is from a freshwater sponge; tags in brackets are library labels; higher = faster piRNA-guided slicing of the target
How it was run: as §1

[3] = auxiliary factor: 500 nM mouse GTSF1
[4] = auxiliary factor: none (no GTSF1)

Sequence	pre-steady-state target cleavage rate [1, 3]	pre-steady-state target cleavage rate [1, 4]	pre-steady-state target cleavage rate [2]
UCCUGGAUGUGCUUGCAUAGUUUUUAGUUA	0.0127 ± 0.0066	0.00796 ± 0.0026	0.00538 ± 0.0024
UCCUCCUACAGCUUGUAUAGUAUUUAGUUA	0.305 ± 0.018	0.00822 ± 0.0025	0.143 ± 0.033
UCCUGGAUGUCCUUGCAUAGUCUUUAGUUA	0.0269 ± 0.0075	0.00468 ± 0.0022	0.00326 ± 0.0014
UCCUGCUACAGCUUGCCUAGUAUUUAGUUA	0.222 ± 0.015	0.0074 ± 0.0022	0.00702 ± 0.0018
UCCUGGUACAGCUUGCAUGUAUUUAGUUA	0.0383 ± 0.0075	0.00417 ± 0.0024	0.0036 ± 0.0031
UCCUCCUACAGCUUGCAUAGUAUUUAGUUUA	0.333 ± 0.019	0.0143 ± 0.0034	0.145 ± 0.039
UCCUCCUAGAGCUUGCAUAGUAAUUAGUUA	0.264 ± 0.029	0.00317 ± 0.0031	0.011 ± 0.0039
UCCUGGUACAGCAUGCUUAGUAUUUAGUUA	0.208 ± 0.025	0.0118 ± 0.0026	0.00778 ± 0.0028
UCCUGGUACAGGUUGCAUAGUAUUUAGUAA	0.287 ± 0.04	0.00626 ± 0.0028	0.00428 ± 0.0022
UCCUGGAUCAGCUUGCAUAGUAUUAUAGUUA	0.283 ± 0.022	0.00669 ± 0.0028	0.0796 ± 0.024
UCCUGCUACAGCAUGCAUAGUAUUAAGUUA	0.331 ± 0.043	0.00346 ± 0.0032	0.00828 ± 0.0024
UCCUGGAUGUGGUUGCAUAGUAAUUAGUUA	0.162 ± 0.034	0.00751 ± 0.0032	0.00754 ± 0.0039
UCCUCCUACAGGUUGCAUAGUAUUUAGUAA	0.233 ± 0.017	0.00603 ± 0.0015	0.00547 ± 0.0022
UCCUCCUACAGCAUGCAUACUAUUUAGUUA	0.0758 ± 0.011	0.00328 ± 0.0022	0.00724 ± 0.0028
UCCUGGAUCAGCUUGCACAGUAUUUAGUUA	0.157 ± 0.015	0.0116 ± 0.003	0.0672 ± 0.016
UCCUGGAUCAGUCUUGCAUAGUAUUUAGUUA	0.212 ± 0.016	0.0108 ± 0.0023	0.0152 ± 0.0042
UCCUGGAUGUGCUUGCAUAGUAUUUAGGUUA	0.102 ± 0.019	0.00588 ± 0.0033	0.00262 ± 0.0021
UCCUGGAACAGCUUGGAUAGUAUUUAGUUA	0.27 ± 0.013	0.0119 ± 0.0026	0.0302 ± 0.0072
UCCUGGAUCUGCUAGCAUAGUAUUUAGUUA	0.168 ± 0.014	0.00596 ± 0.0019	0.0121 ± 0.0038
UCCUGGAUCAGCUAUGCAUAGUAUUUAGUUA	0.281 ± 0.019	0.0057 ± 0.0026	0.106 ± 0.02
UCCUGGAUGAGCUUGCAUAGUAUUUACGUUA	0.189 ± 0.031	0.00682 ± 0.0032	0.00466 ± 0.0026
UCCUCCUACAGCUUGAAUAGUAUUUAGUUA	0.283 ± 0.015	0.00723 ± 0.002	0.0651 ± 0.017
UCCUGCUACAGCUUGGAUAGUAUUUUGUUA	0.109 ± 0.019	0.00311 ± 0.003	0.00556 ± 0.002
UCCUGGAUGAGCUUGCAUACUAUUUAGUUA	0.0499 ± 0.0093	0.00321 ± 0.0018	0.00682 ± 0.0019
UCCUGGUUCAGCUUGCAUAGUAUAUAGUUA	0.198 ± 0.034	0.0112 ± 0.0032	0.00607 ± 0.0027
UCCUGGAUGCGCUUGCAUAGUAUUUAGUUA	0.239 ± 0.016	0.0108 ± 0.0028	0.0286 ± 0.0065

Sequence	pre-steady-state target cleavage rate [1, 3]	pre-steady-state target cleavage rate [1, 4]	pre-steady-state target cleavage rate [2]
UCCUGCUACAGCUUGCAUAGUUUUUAGUUA	0.0767 ± 0.014	0.00327 ± 0.0022	0.00538 ± 0.0021
UCCUCCUACAGCUUGCAUAGUAUUAAGUUA	0.178 ± 0.026	0.00415 ± 0.0024	0.00589 ± 0.0029
UCCUGGAUCUGCUUGCAUAGUAUUUAGUAA	0.22 ± 0.014	0.00457 ± 0.0021	0.1 ± 0.038
UCCUCCUACAGCCUUGCAUAGUAUUUAGUUA	0.262 ± 0.019	0.0101 ± 0.0026	0.0222 ± 0.0079
UCCUGGAUCAGCUUGCAUAGUACUUUAGUUA	0.14 ± 0.016	0.00672 ± 0.0027	0.00735 ± 0.0023
UCCUGGAUCAGCUUGCUUAGUAAUUAGUUA	0.212 ± 0.022	0.00689 ± 0.0022	0.0988 ± 0.033
UCCUGGAUCAGCUUGGAUAGUAUUUAGUAA	0.166 ± 0.019	0.00324 ± 0.0026	0.00463 ± 0.0023
UCCUGGAACAGCUUGCAUUGUAUUUAGUUA	0.18 ± 0.014	0.00894 ± 0.0026	0.00926 ± 0.0026
UCCUGCUCCAGCUUGCAUAGUAUUUAGUUA	0.256 ± 0.017	0.00969 ± 0.0026	0.0877 ± 0.024
UCCUGGAACAGCCUUGCAUAGUAUUUAGUUA	0.225 ± 0.019	0.00974 ± 0.003	0.0147 ± 0.0046
UCCUGGAUGAGCUGUGCAUAGUAUUUAGUUA	0.191 ± 0.013	0.0151 ± 0.0044	0.0255 ± 0.0063
UCCUGCUAGAGGUUGCAUAGUAUUUAGUUA	0.2 ± 0.011	0.0085 ± 0.0026	0.00977 ± 0.0027
UCCUGCUACAGCUUGCAUAGUAAUUAGUUA	0.271 ± 0.028	0.00539 ± 0.0023	0.0061 ± 0.0022
UCCUCCUACAGCUCUGCAUAGUAUUUAGUUA	0.276 ± 0.014	0.00692 ± 0.0018	0.0445 ± 0.014
UCCUCCUACAGCUUGGAUAGUAAUUAGUUA	0.25 ± 0.024	0.00499 ± 0.0021	0.0274 ± 0.0089
UCCUGGAACUGCUUGCAUAGUAUAUAGUUA	0.128 ± 0.021	0.00491 ± 0.0025	0.0584 ± 0.021
UCCUGGUUCAGCUUGCAUAGUAUUUAGUUA	0.23 ± 0.022	0.0108 ± 0.0032	0.0765 ± 0.018
UCCUGGAACUGCAUGCAUAGUAUUUAGUUA	0.224 ± 0.013	0.00585 ± 0.0025	0.0126 ± 0.0039
UCCUCCAACAGCUUGCAUAGUAUUUAGUUA	0.329 ± 0.017	0.00861 ± 0.0027	0.113 ± 0.032
UCCUGGAACAGGUUGCAUAGAAUUUAGUUA	0.0524 ± 0.011	0.0038 ± 0.002	0.00258 ± 0.0014
UCCUGGAUGAGCUUGCAUAGUAUUUAGUGA	0.193 ± 0.025	0.00439 ± 0.003	0.00681 ± 0.0032
UCCUGCUUGUGCUUGCAUAGUAUUUAGUUA	0.13 ± 0.017	0.00616 ± 0.0025	0.00618 ± 0.0027
UCCUGCUACAGCUCGCAUAGUAUUUAGUUA	0.264 ± 0.015	0.00757 ± 0.0027	0.0122 ± 0.0028
UCCUCCUACUGCUUGCUUAGUAUUUAGUUA	0.234 ± 0.015	0.00718 ± 0.0021	0.0504 ± 0.015
UCCUGCUACAGGUUGCAUAGUAUUAAGUUA	0.208 ± 0.034	0.00616 ± 0.0022	0.00526 ± 0.0024

Source: the supplement of paper PMC10338343
